# Screens: PubChem, Johns Hopkins Ion Channel Center
# In the library only some 1.6% were active in any assay of this set; here they are far more common.
# KCNQ2 inh: KCNQ2 (rat) channel inhibition; O88943; B-score at 10 µM; AID 2156; hit rate 1.1% among 310,000; CHO-K1 KCNQ2, FluxOR thallium flux, 20 min; active compounds read low;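 active means fluorescence ratio B-score at most minus 3 library SDs, with starting brightness B-score within 2 library SDs, cut at about -5.5 in these data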
# KCNQ2 enhance: KCNQ2 (rat) channel potentiation | B-score at 10 µM | O88943 | hit rate 0.54% among 310,000 | CHO-K1 KCNQ2, FluxOR thallium flux fluorescence; active compounds read high;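 active means fluorescence ratio B-score at least 3 SD of library B-scores, with initial fluorescence B-score within 3 of them, cut at about 5.3 in these data; same plate scores as AID 2156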;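 further: B-score of peak minus minimum over baseline fluorescence ratio after K+ and Tl+ stimulus; positive B-score means potentiation of KCNQ2 with more thallium influx and brighter signal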
# KCNQ2 inh conf: confirmation of rat KCNQ2 potassium channel inhibitors. shares compounds with KCNQ2 inh. KCNQ2-expressing cells, thallium flux, inhibition; active compounds read low. activity change, negative = inhibition, % at 10 µM. hit rate 57% among 1,000;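 further: 0% = vehicle wells and values are ratio percent relative to vehicle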
# KCNQ1 spec: human KCNQ1 activity in KCNQ2 inhibitor specificity screen; hit rate 15% among 1,000; KCNQ1-expressing cells, FluxOR thallium flux fluorescence; active compounds read low; activity change, negative = inhibition, % at 10 µM; AID 493026; shares compounds with KCNQ2 inh;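 active means activity change at least 3 SD of negative controls below their mean in both duplicate wells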;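 further: CHO cells stably transfected with KCNQ1 and depolarized by potassium stimulus; peak minus minimum fluorescence over baseline after thallium addition; 0% = vehicle negative control and -100% = blank without thallium stimulus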
# CHO Tl ctr: counter-screen for KCNQ2 inhibitors: effect in parental CHO cells | hit rate 14% among 1,000 | activity change, % at 10 µM | shares compounds with KCNQ2 inh | thallium flux counter-screen; active compounds read low;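 further: 0% = vehicle negative controls with stimulus buffer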
# KCNQ2 inh confirm: confirmation of rat KCNQ2 potassium channel inhibitors; calls only at 10 µM; AID 588531; KCNQ2-expressing cells, automated patch clamp current; shares compounds with KCNQ2 inh; hit rate 49% among 550
# Numbers without * were called inactive; i = inactive; nt = no result given; + = active, no number. Unless noted, how the calls were made is not given here.
SMILES,KCNQ2 inh,KCNQ2 enhance,KCNQ2 inh conf,KCNQ1 spec,CHO Tl ctr,others
Cc1ccc(C(=O)C(C)OC(=O)Cc2c[nH]c3ccccc23)cc1 (stereo not given),i,nt,nt,nt,nt,
Cc1cccc(-c2nnc(SCC(=O)c3ccc(O)cc3O)n2C)c1,i,0.11,nt,nt,nt,
CC(C)CC(N)C(=O)OCc1ccc([N+](=O)[O-])cc1 (stereo not given),i,0.04,nt,nt,nt,
COc1ccccc1CC(=O)NNS(=O)(=O)c1ccc([N+](=O)[O-])cc1,i,1,nt,nt,nt,
CCOC(=O)CCc1c(C)nc2c(c(C)nn2-c2ccc(C)cc2)c1C,i,0.53,nt,nt,nt,
COc1ccc([N+](=O)[O-])c(S(=O)(=O)c2ccc(Cl)cc2)n1,-9.9*,-9.9,-32.0%*,-28.5%*,-22.5%*,KCNQ2 inh confirm=+
Cc1cc2nsnc2c(S(=O)(=O)N2CCN(C)CC2)c1C,i,2,nt,nt,nt,
COc1ccc(OC)c(C(=O)c2c(C)oc3cc([N+](=O)[O-])c(O)c([N+](=O)[O-])c23)c1,i,0.84,nt,nt,nt,
CC(Sc1nc2c(c(=O)[nH]1)CCCC2)C(=O)Nc1ccccc1C#N (stereo not given),i,0.98,nt,nt,nt,
CC(C)C(=O)Nc1c2c(nn1-c1ccc(F)cc1)CSC2,i,0.18,nt,nt,nt,
O=C(Nc1ccc(OCc2ccccc2)cc1)c1cccnc1,i,0.6,nt,nt,nt,
COc1cc(NC(=O)CSc2nnnn2C2CCCC2)cc(OC)c1,i,0.92,nt,nt,nt,
CCCC1Oc2ccccc2C(=O)N(CC(=O)c2ccc3c(c2)OCCO3)C1=O (stereo not given),i,nt,nt,nt,nt,
O=[N+]([O-])c1ccccc1S(=O)(=O)Nc1cccnc1,i,0.47,nt,nt,nt,
c1ccc(-c2n[nH]c(-c3ccccc3)c2-c2nc3ccccc3[nH]2)cc1,-9.16*,-9.16,-36.0%*,i,i,KCNQ2 inh confirm=+
CC(C)(C)c1cccc(OCCCSc2ncccn2)c1,-9.16*,-9.16,i,i,i,
Clc1cccc(Cl)c1CO/N=C/c1c(-c2ccccc2)nc2n1CCS2,-8.46*,-8.46,i,i,i,
O=C(Nc1oc2ccc(Cl)cc2c(=O)c1-c1ccc(F)cc1)c1ccco1,i,nt,nt,nt,nt,
O=C(O)C(Cc1ccccc1-c1ccccc1)C(=O)O,i,nt,nt,nt,nt,
N#C/C(=C/c1ccc(N2CCCCCC2)o1)c1ccc(Cl)cc1,-8.38*,-8.38,-31.0%*,-28.0%*,-22.5%*,KCNQ2 inh confirm=i
Clc1cccc(CSc2nnc(-c3sccc3-n3cccc3)o2)c1,i,nt,nt,nt,nt,
O=c1c2c(-c3cccs3)csc2ncn1-c1ccc(Br)cc1,i,nt,nt,nt,nt,
CCN(CC)CC(=O)N1c2ccccc2Sc2ccccc21,i,0.08,nt,nt,nt,
O=C(NCCc1ccccc1F)C1CCC(=O)N(Cc2ccc(Cl)cc2)C1 (stereo not given),i,nt,nt,nt,nt,
N#CCCN1CCN(CCC#N)CC1,i,nt,nt,nt,nt,
SMILES,KCNQ2 inh,KCNQ2 enhance,KCNQ2 inh conf,KCNQ1 spec,CHO Tl ctr,others
Cn1c(CNC(=O)c2ccco2)nnc1SCC(=O)Nc1ccc(Cl)cc1,i,nt,nt,nt,nt,
O=C(Nc1cccc2ccccc12)c1nn(C23CC4CC(CC(C4)C2)C3)cc1[N+](=O)[O-],-9.06*,-9.06,-29.0%*,i,i,KCNQ2 inh confirm=+
CCN(CC)C(=O)c1c2c(nc3ccccc13)-c1ccccc1CC2,-8.82*,-8.82,i,i,i,
CCCCC(CC)COC1(c2ccccc2)OC(=O)c2ccccc21 (stereo not given),-9.69*,-9.69,-33.0%*,i,i,KCNQ2 inh confirm=i
O=C(NC12CC3CC(CC(C3)C1)C2)c1cc(F)c(F)c(F)c1F,i,nt,nt,nt,nt,
COc1cc(-c2cc(C(=O)Nc3ccc(O)cc3)c3ccccc3n2)cc(OC)c1OC,-7.67*,-7.67,-29.5%*,i,i,KCNQ2 inh confirm=+
COc1ccc(-n2c(=O)c3c4c(sc3n(CC(=O)NC3CCCC3)c2=O)CCCC4)c(OC)c1,-6.71*,-6.71,i,i,i,
COc1ccc(CNC(=O)CCn2nc(C)c3c(C)n(-c4ccccc4)nc3c2=O)c(OC)c1,i,0.34,nt,nt,nt,
COC(=O)C1Cc2ccccc2CN1C(=O)CCl (stereo not given),i,1.78,nt,nt,nt,
COc1ccc(CNC(=O)C(c2cccs2)N(Cc2ccco2)C(=O)Cc2cccs2)cc1 (stereo not given),-14*,-14,-29.0%*,i,i,KCNQ2 inh confirm=+
